The values below come from PubChem BioAssay (EPA / NIEHS).

Results filed as inconclusive are left out. Calls of active or inactive are those of the source. Rule for the calls: active = hit-call score of the fitted dose curve at least 0.9, where 1 is the maximum; inconclusive = response in the unintended direction; inactive = score below 0.9.

Chain of Androgen Receptor/SRC-1 Co-activator, AR (gene 367) (P10275 whole entry, looked up, the tested form may be a part): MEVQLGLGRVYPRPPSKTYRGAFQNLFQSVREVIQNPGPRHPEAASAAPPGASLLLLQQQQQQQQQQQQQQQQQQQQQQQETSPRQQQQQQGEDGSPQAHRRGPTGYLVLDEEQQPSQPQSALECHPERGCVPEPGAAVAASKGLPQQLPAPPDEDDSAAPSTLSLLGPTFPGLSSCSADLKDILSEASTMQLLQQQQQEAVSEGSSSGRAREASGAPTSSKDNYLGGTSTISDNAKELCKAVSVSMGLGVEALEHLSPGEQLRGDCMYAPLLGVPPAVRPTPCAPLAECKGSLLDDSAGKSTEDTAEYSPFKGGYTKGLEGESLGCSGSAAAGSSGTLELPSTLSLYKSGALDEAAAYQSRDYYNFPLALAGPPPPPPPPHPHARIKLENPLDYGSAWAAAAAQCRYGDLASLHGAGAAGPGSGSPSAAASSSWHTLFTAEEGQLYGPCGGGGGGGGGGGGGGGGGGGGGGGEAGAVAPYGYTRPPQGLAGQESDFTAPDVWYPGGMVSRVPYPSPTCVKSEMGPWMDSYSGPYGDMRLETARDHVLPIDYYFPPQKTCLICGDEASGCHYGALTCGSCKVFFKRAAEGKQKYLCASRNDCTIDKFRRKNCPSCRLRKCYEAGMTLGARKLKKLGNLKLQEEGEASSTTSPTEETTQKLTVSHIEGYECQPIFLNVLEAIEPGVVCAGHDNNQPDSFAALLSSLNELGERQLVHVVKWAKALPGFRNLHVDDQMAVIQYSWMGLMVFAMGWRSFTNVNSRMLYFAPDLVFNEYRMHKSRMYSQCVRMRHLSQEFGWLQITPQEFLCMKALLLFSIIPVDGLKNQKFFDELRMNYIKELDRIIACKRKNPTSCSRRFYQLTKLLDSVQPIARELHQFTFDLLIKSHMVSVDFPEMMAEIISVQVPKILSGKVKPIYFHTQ

The assay deals with Androgen Receptor/SRC-1 Co-activator, AR (gene 367) (UniProt P10275). Nature of the assay: OT_AR_ARSRC1_0480: Odyssey Thera (OT) 8-hour HEK293T Protein-Complementation Assay for Androgen Receptor/SRC-1 Co-activator (AID 2283354).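 Note: hits raise the complementation signal above DMSO so AC50 marks enhancers.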 The procedure:
OT_AR_ARSRC1_0480 is a cell-based, single-readout assay that uses HEK293T, a human kidney cell line, with measurements taken at 8 hours after chemical dosing in a 384-well plate.OT_AR_ARSRC1_0480 is one of one assay component(s) measured or calculated from the OT_AR_ARSRC1_0480 assay. It is designed to make measurements of protein fragment complementation, a form of binding reporter, as detected with fluorescence intensity signals by Protein-fragment Complementation technology.Data from the assay component OT_AR_ARSRC1_0480 was analyzed into 1 assay endpoint. This assay endpoint, OT_AR_ARSRC1_0480, was analyzed in the positive analysis fitting direction relative to DMSO as the negative control and baseline of activity. Using a type of binding reporter, measures of receptor for gain-of-signal activity can be used to understand the binding at the pathway-level as they relate to the gene AR. Furthermore, this assay endpoint can be referred to as a primary readout, because the performed assay has only produced 1 assay endpoint. To generalize the intended target to other relatable targets, this assay endpoint is annotated to the nuclear receptor intended target family, where the subfamily is steroidal.
Protein-fragment complementation assay, or PCA, is a method for the identification and quantification of protein-protein interactions. In the PCA, the proteins of interest ("bait" and "prey") are each covalently linked to fragments of a third protein (e.g. DHFR, which acts as a "reporter"). Interaction between the bait and the prey proteins brings the fragments of the reporter protein in close proximity to allow them to form a functional reporter protein whose activity can be measured. The OT AR / SRC-1 assay assessed androgen receptor chemical interactions using a rapidly maturing, intensely fluorescent mutant of YFP known as Venus, rationally dissected into two separate fragments. […] Fusion constructs were transfected into HEK293T cells with a (Gly4Ser)2 linker between the AR/SRC-1 and YFP fragment genes to facilitate complementation when interacting proteins bring fragments into close proximity. The construct is stably expressed in HEK293T cells. […] Images were acquired on an Evotec Opera at 2 wavelengths (488 and 635nm), and the ratio of fluorescence in the nucleus relative to fluorescence in the cytoplasm (N/C Ratio) in the 488nm channel was calculated for a minimum of 400 cells per image. Both agonists and antagonists of the AR receptor induce nuclear translocation to varying degrees. […] The OT AR/SRC-1 assay was also run for 16 hours (see description for OT_AR_ARSRC1_0960).
`Cc1ccc(S(=O)(=O)Oc2ccc(N=Nc3ccc(-c4ccc(N=Nc5c(O)ccc6cc(S(=O)(=O)O)cc(S(=O)(=O)O)c56)c(C)c4)cc3C)cc2)cc1`: the compound was called inactive.

Take `BrCc1cccc(Oc2ccccc2)c1`: the compound was called inactive.

In the case of `CC(C=O)Cc1ccc(C(C)(C)C)cc1` (centres undefined), the outcome was inactive.

For `CCCCCCCCCCCCCC(=O)OCC(O)CO` (centres undefined), the compound was classed as inactive.

For `CCc1cc(Cc2cc(CC)cc(C(C)(C)C)c2O)c(O)c(C(C)(C)C)c1`, the concentration at half-maximal activity (AC50) was 15.8 µM (active).

Consider `CCc1ccc(O)cc1`, for which the outcome was inactive.

As for `Nc1ccc(N)c2c1C(=O)c1ccccc1C2=O`, the outcome was inactive.

For `CCCCCCCCC=CCCCCCCCC1=NCCN1CCO`, the AC50 is 23.3 µM (active).

Regarding `C[C@H]1O[C@@H](O[C@H]2[C@@H](O)C[C@H](O[C@H]3[C@@H](O)C[C@H](O[C@H]4CC[C@@]5(C)[C@H](CC[C@@H]6[C@@H]5C[C@@H](O)[C@]5(C)[C@@H](C7=CC(=O)OC7)CC[C@]65O)C4)O[C@@H]3C)O[C@@H]2C)C[C@H](O)[C@@H]1O`, the result was inactive.

Regarding `CCCCC1CCC(O)CC1` (centres undefined), the compound was classed as inactive.

Take `CCOC(=O)[C@@H](C)Oc1ccc(Oc2nc3ccc(Cl)cc3o2)cc1`: the compound was called inactive.

As for `OCc1cccc(Oc2ccccc2)c1`, the compound was called inactive.

Consider `CC1CCC(C(C)C)C(O)C1` (centres undefined), for which the compound was called inactive.

In the case of `CCCCCCCCSCCO`, the compound was called inactive.
